assay: modulators of CIT2-GFP expression in yeast, confirmation, S. cerevisiae, GFP fusion, cherry picks, mother/daughter gates (AID 2274); conditions: S. cerevisiae CIT2-GFP strain, flow cytometry, 3 h; measured here: daughter cell gate; at 10 µM; stronger effect = higher value

Compound	GFP response, % of DMSO
COc1ccc(CCNC2=C(Cl)C(=O)N(CCc3ccc(OC)c(OC)c3)C2=O)cc1OC	98.3%
O=S1(=O)Nc2c(ccc3cccnc23)-c2ccccc21	108%
O=C(/C=C/c1cc(Br)ccc1O)c1ccco1	98.3%
COc1cc(NC(C)=O)ccc1NC(=O)c1cc2ccccc2o1	98.1%
COc1ccc(CC2=CC(=O)c3ccccc3C2=O)cc1	96.4%
C=CCn1cc(/C=C/c2cc[n+](C)cc2)c2ccccc21	119%
C[n+]1ccc(/C=C/c2c[nH]c3ccc(F)cc23)cc1	108%
CCSc1nnc(NC(=O)c2nc(S(=O)(=O)Cc3ccc(F)cc3)ncc2Cl)s1	110%
COc1ccc(C2c3c(oc4ccccc4c3=O)C(=O)N2CCN2CCOCC2)cc1OC (stereo not given)	116%
Cc1ccc(C(=O)c2c3ccccc3[n+]([O-])n2CCO)cc1	99.1%
CC(=O)Nc1ccc(S(=O)(=O)NC(CC(=O)NCCC2=CCCCC2)C(C)C)cc1 (stereo not given)	101%
Cc1ccc(C(=O)NNC(=S)NC(=O)COc2ccccc2)cc1	139%
Cc1occc1-c1nnc(-c2cc([N+](=O)[O-])cc([N+](=O)[O-])c2)o1	85.7%
Cc1ccc(NS(=O)(=O)c2ccc(CCC(=O)N3CCOCC3)cc2)cc1	103%
O=C1Nc2ccc(Br)cc2/C1=C/C1CC=CCC1 (stereo not given)	108%
CN1CC(=O)NC1=NC(=O)C12CC3CC(CC(C3)C1)C2	94.6%
O=S(=O)(c1ccc(Oc2ccccc2)cc1)N1CCOCC1	94.8%
COc1cc(NC(=O)c2oc3ccccc3c2C)ccc1NC(=O)c1ccco1	97.6%
CCCN1CCN(C(=O)c2oc3ccccc3c2NC(=O)COc2ccc(OC)cc2)CC1	106%
COc1cc(/C=C2\N=C(c3ccccc3)OC2=O)ccc1OC(C)=O	111%
COc1ccc(NC(=O)/C(Cl)=C(/Cl)S(=O)Cc2ccccc2)cn1 (stereo not given)	134%

same assay, conditions: S. cerevisiae CIT2-GFP strain, flow cytometry, 3 h; measured here: mother cell gate; at 10 µM; stronger effect = higher value

Compound	GFP response, % of DMSO
O=C(Nc1ccc(NC(=O)c2cc3ccccc3o2)cc1)c1ccc2c(c1)OCCO2	107%
Cc1ncc2c(n1)-c1cc(F)ccc1SC2	109%
Cc1ccc(S(=O)(=O)Cc2cc(F)c([N+](=O)[O-])cc2[N+](=O)[O-])cc1	72.8%
C/C(CC(=O)Nc1cc(C)ccn1)=N\NC(=O)c1cccc(F)c1	93.4%
CN=C(NC)SC1CC(=O)N(c2ccccc2)C1=O (stereo not given)	91.2%
O=C1/C(=C\c2ccc(O)c(O)c2)SC(=S)N1Cc1ccccc1	108%
COc1cc(/C=C2\C(=O)N(CCC#N)N=C2C)c(Br)cc1OC(C)C	90.2%
CCn1c(=O)c(C(=O)Nc2nc3ccccc3[nH]2)c(O)c2ccccc21	109%
CC1CN(c2nc3ccccn3c(=O)c2/C=C(\C#N)C(N)=O)CC(C)O1 (stereo not given)	103%
CCOC(=O)CSC1=NC(=O)/C(=C\c2ccc(Cl)cc2)S1	88.2%
O=C(N/N=C/c1ccccc1Cl)c1cccc(F)c1	98.1%
CCN(CC)CCNC(=O)Cn1c(-c2ccccn2)nc2ccccc21	97.7%
COc1ccc(N2C(=O)C(Cl)=C(Nc3ccccc3OC)C2=O)cc1	98.1%
COc1ccc(C(=O)/C=C/c2ccccc2C(F)(F)F)cc1	107%
O=C(COc1ccc(F)cc1Cl)Nc1nc(-c2ccccn2)cs1	89.3%
COc1ccc(/C=N/NC(=O)C2(C)NC(C)(C)Cc3ccccc32)cc1 (stereo not given)	98.5%
COc1ccc(OC)c(C2CC(c3c(-c4ccccc4)c4cc(Cl)ccc4[nH]c3=O)=NN2S(C)(=O)=O)c1 (stereo not given)	97.7%
Cc1ccc(/C=C/C(=O)N2CC(C)CC(C)C2)o1 (stereo not given)	105%
COc1ccc(CCNC2=C(Cl)C(=O)N(CCc3ccc(OC)c(OC)c3)C2=O)cc1OC	93.3%
O=S1(=O)Nc2c(ccc3cccnc23)-c2ccccc21	113%

Compound	GFP response, % of DMSO
O=C(/C=C/c1cc(Br)ccc1O)c1ccco1	91%
COc1cc(NC(C)=O)ccc1NC(=O)c1cc2ccccc2o1	101%
COc1ccc(CC2=CC(=O)c3ccccc3C2=O)cc1	94.5%
C=CCn1cc(/C=C/c2cc[n+](C)cc2)c2ccccc21	127%
C[n+]1ccc(/C=C/c2c[nH]c3ccc(F)cc23)cc1	112%
CCSc1nnc(NC(=O)c2nc(S(=O)(=O)Cc3ccc(F)cc3)ncc2Cl)s1	113%
COc1ccc(C2c3c(oc4ccccc4c3=O)C(=O)N2CCN2CCOCC2)cc1OC (stereo not given)	113%
Cc1ccc(C(=O)c2c3ccccc3[n+]([O-])n2CCO)cc1	97.3%
CC(=O)Nc1ccc(S(=O)(=O)NC(CC(=O)NCCC2=CCCCC2)C(C)C)cc1 (stereo not given)	101%
Cc1ccc(C(=O)NNC(=S)NC(=O)COc2ccccc2)cc1	110%
Cc1occc1-c1nnc(-c2cc([N+](=O)[O-])cc([N+](=O)[O-])c2)o1	81.8%
Cc1ccc(NS(=O)(=O)c2ccc(CCC(=O)N3CCOCC3)cc2)cc1	101%
O=C1Nc2ccc(Br)cc2/C1=C/C1CC=CCC1 (stereo not given)	104%
CN1CC(=O)NC1=NC(=O)C12CC3CC(CC(C3)C1)C2	92.1%
O=S(=O)(c1ccc(Oc2ccccc2)cc1)N1CCOCC1	94.4%
COc1cc(NC(=O)c2oc3ccccc3c2C)ccc1NC(=O)c1ccco1	99.3%
CCCN1CCN(C(=O)c2oc3ccccc3c2NC(=O)COc2ccc(OC)cc2)CC1	106%
COc1cc(/C=C2\N=C(c3ccccc3)OC2=O)ccc1OC(C)=O	113%
COc1ccc(NC(=O)/C(Cl)=C(/Cl)S(=O)Cc2ccccc2)cn1 (stereo not given)	99.1%

Reference: PubChem BioAssay
